{"source": "PubChem BioAssay AID1159580", "about": "(chemical genetic matrix, 2015)", "assay": "chemical genetic growth profiling, strain panel (AID 1159580);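 note: tested at 20 µM; growth read once vehicle control cultures reached saturation at 30 °C; 1 = growth at the plate median or of vehicle wells; lower values mean less growth of the strain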", "settings": "growth OD", "note": "About 2,000 (36%) of roughly 5,500 compounds were called active. Another 18% or so got no clear call; they are omitted. This is one part of the list. Unmarked numbers belong to inactive results. Cut-off read from the data, not from the text of the source: active = normalized growth mostly below about 0.91 (no sharp cut-off); inconclusive = no clear call, values can overlap the other calls; inactive = mostly above about 0.92."}
{"smiles": "CCOC(=O)c1cc(-c2ccc(N)cc2)oc1C", "values": [{"measurement": "normalized growth", "setting": "S. cerevisiae deletion strains, locus YAL013W, strain DEP1, active compounds read low", "result": 0.943}, {"measurement": "normalized growth", "setting": "S. cerevisiae deletion strains, locus YBR229C, strain ROT2, active compounds read low", "result": 0.95}, {"measurement": "normalized growth", "setting": "S. cerevisiae deletion strains, locus YCL061C, strain MRC1, active compounds read low", "result": "0.891 (active)"}, {"measurement": "normalized growth", "setting": "S. cerevisiae deletion strains, locus YDL101C, strain DUN1, active compounds read low", "result": 0.927}, {"measurement": "normalized growth", "setting": "S. cerevisiae deletion strains, locus YDL134C, strain PPH21, active compounds read low", "result": 0.939}, {"measurement": "normalized growth", "setting": "S. cerevisiae deletion strains, locus YDR150W, strain NUM1, active compounds read low", "result": 0.822}, {"measurement": "normalized growth", "setting": "S. cerevisiae deletion strains, locus YEL061C, strain CIN8, active compounds read low", "result": "0.59 (active)"}, {"measurement": "normalized growth", "setting": "S. cerevisiae deletion strains, locus YGR078C, strain PAC10, active compounds read low", "result": 0.942}, {"measurement": "normalized growth", "setting": "S. cerevisiae deletion strains, locus YGR229C, strain SMI1, active compounds read low", "result": 0.964}, {"measurement": "normalized growth", "setting": "S. cerevisiae deletion strains, locus YHR030C, strain SLT2, active compounds read low", "result": "0.351 (active)"}, {"measurement": "normalized growth", "setting": "S. cerevisiae deletion strains, locus YHR087W, strain rtc3, active compounds read low", "result": 0.96}, {"measurement": "normalized growth", "setting": "S. cerevisiae deletion strains, locus YJR043C, strain POL32, active compounds read low", "result": 0.952}, {"measurement": "normalized growth", "setting": "S. cerevisiae deletion strains, locus YJR075W, strain HOC1, active compounds read low", "result": 0.963}, {"measurement": "normalized growth", "setting": "S. cerevisiae deletion strains, locus YKL190W, strain CNB1, active compounds read low", "result": "0.869 (active)"}, {"measurement": "normalized growth", "setting": "S. cerevisiae deletion strains, locus YLR039C, strain RIC1, active compounds read low", "result": "0.414 (active)"}, {"measurement": "normalized growth", "setting": "S. cerevisiae deletion strains, locus YLR058C, strain SHM2 (second series), active compounds read low", "result": 0.961}, {"measurement": "normalized growth", "setting": "S. cerevisiae deletion strains, locus YLR085C, strain ARP6, active compounds read low", "result": "0.458 (active)"}, {"measurement": "normalized growth", "setting": "S. cerevisiae deletion strains, locus YLR262C, strain YPT6, active compounds read low", "result": "0.385 (active)"}, {"measurement": "normalized growth", "setting": "S. cerevisiae deletion strains, locus YML094W, strain GIM5, active compounds read low", "result": "0.806 (active)"}, {"measurement": "normalized growth", "setting": "S. cerevisiae deletion strains, locus YMR219W, strain ESC1, active compounds read low", "result": 0.959}, {"measurement": "normalized growth", "setting": "S. cerevisiae deletion strains, locus YMR263W, strain SAP30, active compounds read low", "result": 0.889}, {"measurement": "normalized growth", "setting": "S. cerevisiae deletion strains, locus YMR307W, strain GAS1, active compounds read low", "result": "0.548 (active)"}, {"measurement": "normalized growth", "setting": "S. cerevisiae deletion strains, locus YNL153C, strain GIM3, active compounds read low", "result": "0.66 (active)"}, {"measurement": "normalized growth", "setting": "S. cerevisiae deletion strains, locus YNL298W, strain CLA4 (second series), active compounds read low", "result": "0.783 (active)"}, {"measurement": "normalized growth", "setting": "S. cerevisiae deletion strains, locus YNL322C, strain KRE1, active compounds read low", "result": 0.973}, {"measurement": "normalized growth", "setting": "S. cerevisiae deletion strains, locus YNR030W, strain Alg12, active compounds read low", "result": "0.885 (active)"}, {"measurement": "normalized growth", "setting": "S. cerevisiae deletion strains, locus YPL055C, strain LGE1, active compounds read low", "result": "0.749 (active)"}, {"measurement": "normalized growth", "setting": "S. cerevisiae deletion strains, locus YPL241C, strain CIN2, active compounds read low", "result": "0.483 (active)"}, {"measurement": "normalized growth", "setting": "S. cerevisiae deletion strains, locus YPR135W, strain CTF4, active compounds read low", "result": "0.611 (active)"}, {"measurement": "normalized growth", "setting": "S. cerevisiae strains, strain wild type, active compounds read low", "result": 0.923}]}
